A short description of test [1]: qHTS assay for small molecules that induce genotoxicity in human embryonic kidney cells expressing luciferase-tagged ATAD5 (AID 651632). Further: nearly all actives have a fitted effect of over 15% in size. Further: potency means the concentration at half of the fitted maximal effect. Summed up:
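Reporter cells (HEK293T) express luciferase-tagged ATAD5, a protein that accumulates after DNA damage. Treat 16 hr at 37C/5% CO2, add Amplite, wait 30 min at RT, and read luminescence.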
Background: In qHTS, concentration-response curves come from the screen itself.

Test [2] in a line: qHTS assay for small molecule agonists of the p53 signaling pathway - cell viability (AID 651633; calls by dose curve; further: nearly all actives have a fitted effect of over 30% in size; further: potency means the concentration at half of the fitted maximal effect). Summed up:
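p53RE-bla cells were treated with compound for 16 hours at 37 C. Cytotoxicity was then measured as CellTiter-Glo luminescence after 30 min at room temperature.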

The nature of test [3]: qHTS assay for small molecule disruptors of the mitochondrial membrane potential - cell viability (AID 720634; calls by dose curve; further: nearly all actives have a fitted effect of over 20% in size; further: potency means the concentration at half of the fitted maximal effect). A digest of the protocol: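 Measuring cytotoxicity alongside mitochondrial potential, the screen quantified ATP by luminescence in HepG2 cells after 1 hr compound incubation and a 30 min room-temperature CellTiter-Glo step.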
The nature of test [4]: qHTS assay for small molecule disruptors of the mitochondrial membrane potential (AID 720635). Further: potency means the concentration at half of the fitted maximal effect. Summed up:
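HepG2 cells exposed to compound 1 hr at 37C, then Mito-MPS dye 30 min. Ratio read of aggregate (540/590 nm) versus monomer (490/535 nm) fluorescence.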

The nature of test [5]: qHTS assay to test for compound auto fluorescence at 590 nm (red) in HepG2 cells (AID 720674). A digest of the protocol:
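Seeding: 2,000 HepG2 cells/well, MEM/10% FBS, overnight 37 C. Dosing: compound vs DMSO. Incubation: 1 hr, 37 C, 5% CO2. Read: fluorescence 540 ex/590 em, Rose Bengal sodium as red reference.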

Test [6] can be described thus: qHTS assay to test for compound auto fluorescence at 535 nm (green) in HepG2 cells (AID 720675). Further: potency means the concentration at half of the fitted maximal effect.
A short description of test [7]: qHTS assay to test for compound auto fluorescence at 460 nm (blue) in HEK293 cells (AID 720678). A digest of the protocol: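 Blue-channel (Ex/Em 405/460 nm) intensity measured in HEK293 cultures after overnight compound exposure at 37C; signal expressed relative to triamterene. Cells plated 2,000 per well in 10% dialyzed FBS medium and allowed 4-5 hr to attach.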

Test [8] in a line: qHTS assay to test for compound auto fluorescence at 590 nm (red) in HEK293 cells (AID 720679). Summed up:
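Red-channel autofluorescence (Ex/Em 540/590 nm; Rose Bengal sodium reference) was measured after overnight 37C, 5% CO2 exposure of attached HEK293 cells, 2,000 per well in medium with 10% dialyzed FBS.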

A short description of test [9]: qHTS assay for small molecules that induce genotoxicity in human embryonic kidney cells expressing luciferase-tagged ATAD5 - cell viability (AID 651634; calls by dose curve; further: nearly all actives have a fitted effect of over 25% in size). Summed up: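 Seeding of 2,000 HEK293T ATAD5-luciferase cells per well preceded pin-tool compound transfer. Plates sat 15.5 hr at 37C under 5% CO2, then fluorescence was read after 30 min with CellTiter-Fluor.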

SMILES strings stand for the structures. Where “and” joins values, the source holds several entries; their conditions need not be identical. Equal entries are not always repeated. Results filed as inconclusive are left out. Some structures have more than one record in an assay (separate samples or runs), and their calls can disagree. Calls of active or inactive are those of the source. Unless noted, the call rests on the fitted dose curve; in most records, active means well fitted curve in the direction sought with a large enough effect in the repeat runs; inconclusive means weak or mixed curves; inactive means no such curve, though single readings can be large; an effect the other way counts as inactive or inconclusive.
On the % scale 0 is the no-effect control and ±100 the full control effect.

For `CCCCCCOC(=O)c1ccc(O)cc1`, the Potency in test [1] is 21.7 µM (active) and 19.3 µM (active); in test [3], 27.3 µM (active) and 17.2 µM (active); in test [4] it was 6.12 µM (active) and 8.63 µM (active). Moreover, the Potency result in test [2], in test [5], in [6], in [7] and in test [8] was “inactive” throughout.

In the case of `Nc1ccc(N)c2ccccc12`, the Potency entry in [1], in test [5], in test [7] and in test [8] was “inactive” throughout. The Potency in test [2] is 15.3 µM (active); in test [3], 13.7 µM (active); in [4] it was 0.153 µM (active); in test [6], 8.91 µM (active).

In the case of `CCOc1nc2cccc(C(=O)OC(C)OC(=O)OC3CCCCC3)c2n1Cc1ccc(-c2ccccc2-c2nn[nH]n2)cc1` (stereo not given), the Potency result in test [1], in test [5], in [6], in test [7] and in test [8] was “inactive” in each case. For the same compound, the Potency in test [2] is 12.2 µM (active); in test [4] it was 13.7 µM (active).

For the compound `C[C@H]1[C@H]2CC[C@H]3[C@@H]4CC=C5C[C@@H](N(C)C)CC[C@]5(C)[C@H]4CC[C@]23CN1C`, the Potency result in test [1], in test [2], in test [3], in test [4], in [5] and in test [6] was “inactive” throughout. In addition, the Potency entry in test [7] and in test [8] was “inactive” throughout.

As for `CNCc1cc(F)ccc1Oc1ccc(Cl)c(Cl)c1`, the Potency result in [1], in test [2], in [3], in test [5], in test [6] and in test [7] was “inactive” in each case. In addition, the Potency entry in test [8] is “inactive”.

Consider `CCCCN1CCCC[C@H]1C(=O)Nc1c(C)cccc1C`, for which the Potency entry in [1], in test [2], in test [3], in test [5], in test [6] and in test [7] was “inactive” in each case. Besides, the Potency result in test [8] is “inactive”.

As for `Clc1ccccc1C(c1ccccc1)(c1ccccc1)n1ccnc1`, the Potency result in [1], in test [5], in [6], in test [7] and in test [8] was “inactive” throughout. Moreover, the Potency is 19.3 µM (active) in test [2]; “inactive and 54.5 µM (active)” in test [3]; 10.1 µM (active) and 9.69 µM (active) in test [4].

Take `Clc1ccc2n[nH]nc2c1`: the Potency entry in test [1], in test [2], in test [3], in test [5], in test [6] and in [7] was “inactive” each time. In test [8], the Potency entry is “inactive”.

In the case of `CCCCCCC[N+](CC)(CC)CCCCc1ccc(Cl)cc1`, the Potency result in test [1], in [2] and in [3] was “inactive” each time. Moreover, the fluorescence, relative to Rose Bengal in [5] is -0.305% [at 18.6 µM] (inactive). Moreover, the fluorescence, % of fluorescein control in [6] is -0.0059% [at 18.6 µM] (inactive). The fluorescence, % of triamterene in test [7] was 0.0756% [at 18.6 µM] (inactive). In addition, the fluorescence, % of fluorescent control in test [8] was -0.312% [at 18.6 µM] (inactive).

Consider `Cc1cccc(CN2CCN(C(c3ccccc3)c3ccc(Cl)cc3)CC2)c1` (stereo not given), for which the Potency result in test [1], in [9], in [3] and in [4] was “inactive” each time. Moreover, the fluorescence, relative to Rose Bengal in [5] is -0.676% [at 18.6 µM] (inactive). The fluorescence, % of fluorescein control in test [6] was 0.0228% [at 18.6 µM] (inactive). Moreover, the fluorescence, % of triamterene in [7] is 0.0825% [at 18.6 µM] (inactive). The fluorescence, % of fluorescent control in [8] was 0.431% [at 18.6 µM] (inactive).

Turning to `CN(C)c1ccc(SC#N)cc1`, the Potency entry in test [1], in test [2], in test [3], in test [5], in test [6] and in [7] was “inactive” throughout. Also, the Potency result in test [8] is “inactive”.

In the case of `CC(C)c1ccc2c(c1)CC[C@H]1[C@](C)(CN)CCC[C@]21C`, the Potency entry in test [1], in test [5], in test [6], in [7] and in [8] was “inactive” in each case. In test [2], the Potency was 27.3 µM (active).

Regarding `NC(=NCCCCCCN=C(N)/N=C(\N)Nc1ccc(Cl)cc1)/N=C(\N)Nc1ccc(Cl)cc1`, the Potency result in test [1], in [3], in test [5], in test [6], in test [7] and in test [8] was “inactive” throughout. Besides, the Potency in test [2] was 38.2 µM (active) [middle of 4 runs].

In the case of `CCCCC(CC)COP(=O)(O)OCC(CC)CCCC` (stereo not given), the Potency entry in test [1], in test [3], in [5], in test [6], in test [7] and in [8] was “inactive” in each case. Moreover, the Potency in test [2] was 61.3 µM (active) and 27.3 µM (active); in test [4] it was 68.7 µM (active).

In the case of `CCCCC(CC)CN=C(N)NC(N)=NCCCCCCN=C(N)NC(N)=NCC(CC)CCCC` (stereo not given), the Potency entry in [1], in test [5], in test [6], in test [7] and in test [8] was “inactive” in each case. Also, the Potency was 26.6 µM (active) in test [2], 21.1 µM (active) in test [3] and 17.6 µM (active) in test [4].

For the compound `O=C(Oc1cccc2cccnc12)c1ccccc1`, the Potency entry in [1], in test [2], in test [3], in test [5], in test [6] and in [7] was “inactive” throughout. The Potency result in [8] was “inactive”.

In the case of `CCCN(CCC)c1c([N+](=O)[O-])cc(C(F)(F)F)c(N)c1[N+](=O)[O-]`, the Potency entry in [1], in test [5], in test [6], in test [7] and in test [8] was “inactive” in each case. Besides, the Potency in [2] is 30.5 µM (active); in [4] it was 4.31 µM (active).

With `CCCC(c1cc(C(C)(C)C)c(O)cc1C)c1cc(C(C)(C)C)c(O)cc1C`, the Potency entry in test [1], in test [5], in test [6], in test [7] and in [8] was “inactive” throughout. For the same compound, the Potency in [2] is 17.4 µM (active); in test [3], 39 µM (active); in test [4], 3.9 µM (active).

In the case of `CSc1ccc(/C=C2/C(C)=C(CC(=O)O)c3cc(F)ccc32)cc1`, the Potency entry in test [1], in test [3], in test [5], in test [6], in test [7] and in test [8] was “inactive” in each case. Besides, the Potency in [2] was 26.6 µM (active).

In the case of `Oc1ccc2cc(SSc3ccc4cc(O)ccc4c3)ccc2c1`, the Potency entry in [1], in [2], in [3], in test [5], in test [6] and in test [7] was “inactive” in each case. The Potency entry in test [8] was “inactive”. The Potency in [4] is 38.6 µM (active) and 24.3 µM (active).

As to `Cn1cc(C(=O)[C@@H]2CCc3nc[nH]c3C2)c2ccccc21`, the Potency entry in test [1], in test [2], in test [3], in test [4], in test [5] and in test [6] was “inactive” throughout. Moreover, the Potency entry in test [7] and in test [8] was “inactive” in each case.

Turning to `Fc1ccc(C(c2ccc(F)cc2)N2CCN(C/C=C/c3ccccc3)CC2)cc1`, the Potency entry in test [1], in test [3], in test [5], in test [6], in test [7] and in test [8] was “inactive” each time. Also, the Potency in test [2] is 3.76 µM (active).

`CCCCCCCCCCCCCCCCCC[N+](C)(C)C`: the Potency result in test [1], in [5], in [6], in test [7] and in [8] was “inactive” each time. In addition, the values for the Potency in test [2] and in test [4] were 61.3 µM (active) and 48.7 µM (active), respectively.

These data come from PubChem BioAssay (Tox21).
